In PubChem BioAssay (NCATS):
Results filed as inconclusive are left out. Calls of active or inactive are those of the source. Unless noted, calls follow the shape of the dose curve; as a rule, active = well fitted curve in either direction with a large enough effect (not every such curve was filed as active); inconclusive = small, poorly fitted or top-dose-only effect, or another doubt; inactive = flat fitted curve, though single readings scatter.

Key:
[1] = AP1 Signaling Pathway (AID 357); conditions: ME-180 AP-1-bla reporter, EGF-induced, beta-lactamase ratio, 5 h; at 17.2 µM (top of the series) unless noted;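 also: ME-180 reporter cells stimulated with EGF at its EC50 level; % is scaled to controls: 0 for no effect and ±100 for the full control effect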
Summary of the method: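 Beta-lactamase reporter under AP-1 response element, ME-180 background. Stimulus: EC50 EGF. Compound exposure 5 h, 37 °C. Detection: CCF4, 2.5 h RT, 460/530 nm. Values: AC50 from titration.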

[2] = NFAT Signaling Pathway (AID 444); conditions: Jurkat NFAT-bla M1, carbachol, beta-lactamase ratio, 5 h; at 17.2 µM (top of the series) unless noted;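 also: carbachol stimulus at about its EC50 of 1 µM final; % is scaled to controls: 0 for no effect and ±100 for the full control effect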
Summary of the method: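 Jurkat cells with NFAT-driven β-lactamase reporter and co-expressed M1 receptor, stimulated with carbachol (final 1 uM, ~EC50), compound titration, 5 h at 37 °C. CCF4 loaded 1 h at RT; 460/530 nm ratio gave %activity and AC50.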

[3] = Stat Signaling Pathway (AID 446); conditions: ME-180 SIE beta-lactamase reporter, IL-6 stimulated, 5 h; at 17.2 µM (top of the series) unless noted;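 also: ME-180 cervical cancer cells given 40 pM IL-6 alongside compound; SIE-controlled beta-lactamase reporter measured as 460/530 nm FRET emission ratio; % is scaled to controls: 0 for no effect and ±100 for the full control effect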
Summary of the method: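 ME-180 SIE-bla cells; overnight plating; cpd + IL-6 40 pM, 5 h, 37 C; LiveBLAzer 2.5 h RT; 460/530 nm emission ratio. Normalized to 300 pM IL-6 and 125 nM JAK inhibitor controls.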

[4] = target: Glucocorticoid receptor (Homo sapiens) (UniProt P04150); test: GR-GFP Redistribution (AID 450;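 active = compounds whose dose series gives a full or clear partial fitted curve of increased nuclear translocation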; also: potency is read from the fitted curve at half-maximal effect)
[5] = qHTS Assay for Identification of Small Molecule Agonists for Hypoxia Response Element Signaling Pathway (AID 914; active = well fitted activation curve with a large enough effect in the signal ratio, with a control signal flat, not every such curve was filed as active; the % refers to the signal ratio; also: potency is read from the fitted curve at half-maximal effect; as to activation: % of control where 0% means no effect); conditions: ME-180 (cervical carcinoma) HRE-bla reporter, beta-lactamase ratio, CoCl2, 17 h; activation: active compounds read high
Summary of the method: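 AC50 values come from titration-series %Activity, taken as the 460/530nm ratio of CCF4 fluorescence (excitation 405nm). CellSensor HRE-bla ME-180 cells were treated 17 hours at 37 C with compound plus an EC50 level of CoCl2.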

Chain of Glucocorticoid receptor (Homo sapiens) (P04150 whole entry, looked up): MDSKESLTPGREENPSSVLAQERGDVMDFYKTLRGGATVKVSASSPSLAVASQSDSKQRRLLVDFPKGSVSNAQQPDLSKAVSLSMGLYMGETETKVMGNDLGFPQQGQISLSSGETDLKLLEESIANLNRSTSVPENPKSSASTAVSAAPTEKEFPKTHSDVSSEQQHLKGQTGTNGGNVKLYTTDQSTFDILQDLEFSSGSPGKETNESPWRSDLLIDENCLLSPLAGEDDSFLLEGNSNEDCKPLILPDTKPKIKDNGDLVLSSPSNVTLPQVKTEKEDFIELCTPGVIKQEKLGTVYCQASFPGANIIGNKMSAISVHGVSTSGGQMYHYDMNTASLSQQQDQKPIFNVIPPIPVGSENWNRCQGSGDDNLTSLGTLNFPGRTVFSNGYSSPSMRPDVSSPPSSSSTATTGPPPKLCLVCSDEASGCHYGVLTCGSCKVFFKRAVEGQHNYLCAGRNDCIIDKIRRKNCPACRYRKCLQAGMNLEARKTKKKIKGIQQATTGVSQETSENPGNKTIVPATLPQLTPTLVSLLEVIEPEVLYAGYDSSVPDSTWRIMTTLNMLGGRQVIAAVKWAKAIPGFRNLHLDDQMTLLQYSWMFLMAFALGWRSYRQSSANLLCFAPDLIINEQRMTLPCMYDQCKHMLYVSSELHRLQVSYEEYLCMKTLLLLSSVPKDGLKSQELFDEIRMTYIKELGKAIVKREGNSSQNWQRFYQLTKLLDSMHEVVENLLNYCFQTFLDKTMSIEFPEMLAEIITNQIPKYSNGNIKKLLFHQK

O=C(CNC1C(=O)Nc2ccccc21)Sc1ccccc1 (stereo not given)
inactive: activity change, negative = inhibition [1] -0.11% | activity change, negative = inhibition [2] -10.4% | activity, negative = inhibition [3] 9.1% | Potency [4] > 20.6 µM | activation [5] 4%

CN1CCN(c2c3c(c(C#N)c4nc5ccccc5n24)CCCC3)CC1
inactive: activity change, negative = inhibition [1] 14.7% | activity change, negative = inhibition [2] 0.538% | activity, negative = inhibition [3] 5.04% | Potency [4] > 20.6 µM | activation [5] -2.43%

Cc1cc(C)n(C(=O)CN2C(=O)CCC2=O)n1
inactive: activity change, negative = inhibition [1] 14.2% | activity change, negative = inhibition [2] 0.324% | activity, negative = inhibition [3] 3.71% | Potency [4] > 20.6 µM | activation [5] 6.68%

CCCCOC(=O)Nc1ccc(S(=O)(=O)Nc2nc(C)cc(C)n2)cc1
inactive: activity change, negative = inhibition [1] -5.25% | activity change, negative = inhibition [2] -8.58% | activity, negative = inhibition [3] -5.4% | Potency [4] > 20.6 µM | activation [5] -6.31%

C=CCn1c(=N)c(C(=O)OCC)cc2c(=O)n3cccc(C)c3nc21
inactive: activity change, negative = inhibition [1] 15.5% | activity change, negative = inhibition [2] -23.4% | activity, negative = inhibition [3] 28.1% | Potency [4] > 20.6 µM
active: Potency [5] 10 µM

CCC(=O)N(Cc1cccs1)C1CCOC(C)(C)C1 (stereo not given)
inactive: activity change, negative = inhibition [1] -6.24% | activity change, negative = inhibition [2] -16.2% | activity, negative = inhibition [3] -2.05% | Potency [4] > 20.6 µM | activation [5] -1.46%

CCN(CC)CCNc1nc2c(c(=O)[nH]c(=O)n2C)n1CCOc1ccccc1
inactive: activity change, negative = inhibition [1] -3.03% | activity change, negative = inhibition [2] -7.16% | activity, negative = inhibition [3] 8.2% | Potency [4] > 20.6 µM | activation [5] 0.547%

CC1=CC(c2ccccc2)n2nc(N3C(=O)C4CC=CCC4C3=O)nc2N1 (stereo not given)
inactive: activity change, negative = inhibition [1] 0.952% | activity change, negative = inhibition [2] 13.9% | activity, negative = inhibition [3] 11.6% | Potency [4] > 20.6 µM | activation [5] 6.95%

COC(=O)C(NC(C)=O)(Nc1nc2c(s1)CCCC2)C(F)(F)F (stereo not given)
inactive: activity change, negative = inhibition [1] 1.18% | activity change, negative = inhibition [2] -2.64% | activity, negative = inhibition [3] -8.22% | Potency [4] > 20.6 µM | activation [5] -17%

COc1ccc(CNC(=O)c2c(C)cc(=O)oc2C)cc1OC
inactive: activity change, negative = inhibition [1] 13.7% | activity change, negative = inhibition [2] 13.8% | activity, negative = inhibition [3] 9.9% | Potency [4] > 20.6 µM | activation [5] 12.6%

O=C1C2ON(c3ccccc3)C(c3cccnc3)C2C(=O)N1c1ccc(Cl)c(Cl)c1 (stereo not given)
inactive: activity change, negative = inhibition [1] -4.98% | activity change, negative = inhibition [2] 16% | activity, negative = inhibition [3] -9.39% | Potency [4] > 20.6 µM | activation [5] 2.42%

N#CC12CCCCC1CC1CCCCC1(C#N)N2Cc1cccnc1 (stereo not given)
inactive: activity change, negative = inhibition [1] 11.8% | activity change, negative = inhibition [2] -6.79% | activity, negative = inhibition [3] 4.8% | Potency [4] > 20.6 µM | activation [5] 9.28%

CC(C)Oc1ccc(/C(O)=C2/C(=O)C(=O)N(CCN(C)C)C2c2ccco2)cc1 (stereo not given)
inactive: activity change, negative = inhibition [1] -1.52% | activity change, negative = inhibition [2] -2.83% | activity, negative = inhibition [3] 8.49% | Potency [4] > 20.6 µM | activation [5] -2.15%

CCC(C(=O)Nc1ncn[nH]1)(C(F)(F)F)C(F)(F)F
inactive: activity change, negative = inhibition [1] 3.02% | activity change, negative = inhibition [2] -11.9% | activity, negative = inhibition [3] 13% | Potency [4] > 20.6 µM | activation [5] -10.1%

Cc1cc(C)nc(NC2=NCC(=O)N2c2ccc(Cl)cc2)n1
inactive: activity change, negative = inhibition [1] 0.0978% | activity change, negative = inhibition [2] -13.8% | activity, negative = inhibition [3] 5.94% | Potency [4] > 20.6 µM | activation [5] 16.5%

CN1c2ccccc2-c2nc3ccccc3n2C1c1ccco1 (stereo not given)
inactive: activity change, negative = inhibition [1] 5.2% | activity change, negative = inhibition [2] -6.44% | activity, negative = inhibition [3] -0.11% | Potency [4] > 20.6 µM | activation [5] -8.71%

CN(C)c1ccc(C=Nc2cnn(C)c2C(N)=O)cc1
inactive: activity change, negative = inhibition [1] -9.71% | activity change, negative = inhibition [2] 2.44% | activity, negative = inhibition [3] -12.3% | Potency [4] > 20.6 µM | activation [5] -1.16%

Cn1cc(Br)cc2nc(C(F)(F)F)nc1-2
inactive: activity change, negative = inhibition [1] -3.15% | activity change, negative = inhibition [2] -3.67% | activity, negative = inhibition [3] 3.32% | Potency [4] > 20.6 µM | activation [5] 2.94%

COC(=O)[C@H]1CCCN1C(=O)Nc1cccc(Oc2c(F)c(F)c(F)c(F)c2F)c1
inactive: activity change, negative = inhibition [1] -14.6% | activity change, negative = inhibition [2] -9.08% | activity, negative = inhibition [3] -7.79% | Potency [4] > 20.6 µM | activation [5] -9.38%

CCOC(=O)c1c(CNCCN(CC)CC)n(C)c2cc(Br)c(OC)cc12
inactive: activity change, negative = inhibition [1] 5.94% | activity change, negative = inhibition [2] 5.36% | activity, negative = inhibition [3] -6.2% | Potency [4] > 20.6 µM | activation [5] -9.75%

Cc1ccc(C(=O)/C=C/Nc2cccc(O)c2)cc1
inactive: activity change, negative = inhibition [1] 10.4% | activity change, negative = inhibition [2] 1.57% | activity, negative = inhibition [3] -17.8% | Potency [4] > 20.6 µM
active: Potency [5] 10 µM

CC(C)COc1ccc(C(=O)NC(CC(C)C)C(=O)O)cc1 (stereo not given)
inactive: activity change, negative = inhibition [1] -2.73% | activity change, negative = inhibition [2] -7.69% | activity, negative = inhibition [3] 3.82% | Potency [4] > 20.6 µM | activation [5] 11.5%

COCCCn1c(C)nc2c(c1=O)c1nc3ccccc3nc1n2CCc1ccccc1
inactive: activity change, negative = inhibition [1] -6.69% | activity change, negative = inhibition [2] -1.98% | activity, negative = inhibition [3] -10% | Potency [4] > 20.6 µM | activation [5] -19.8%
